Results filed as inconclusive are left out. Activity calls are given as the source filed them. Unless noted, calls follow the shape of the dose curve; as a rule, active = well fitted curve in the direction sought with a large enough effect in the repeat runs; inconclusive = weak or mixed curves; inactive = no such curve, though single readings can be large; an effect the other way counts as inactive or inconclusive.
Columns and labels:
[1] = target: Aryl hydrocarbon receptor (Homo sapiens) (UniProt P35869); assay: qHTS assay to identify small molecule that activate the aryl hydrocarbon receptor (AhR) signaling pathway (AID 743085);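 also: HG2L7.5c1 human HepG2 liver cells with stably integrated DRE-driven firefly reporter; series mostly up to about 70 µM; nearly all actives have a fitted effect of over 15% in size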
How it was run: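 Luminescence (ONE-Glo) from a dioxin-responsive-element luciferase reporter in HG2L7.5c1 HepG2 cells after 24 hr compound exposure at 37C; viability measured by CellTiter-Fluor fluorescence beforehand.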

[2] = qHTS assay to identify small molecule that activate the aryl hydrocarbon receptor (AhR) signaling pathway - cell viability counter screen (AID 743086);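 also: HepG2 liver cells carrying the AhR DRE luciferase reporter; series mostly up to about 70 µM; nearly all actives have a fitted effect of over 45% in size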
How it was run: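 HepG2-AhR-luc (HG2L7.5c1) cells, 4000/well, treated 24 h at 37 C with compound; viability measured as CellTiter-Fluor fluorescence after 30 min in the same wells as the luciferase read.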

[3] = qHTS assay to identify small molecule antagonists of the peroxisome proliferator-activated receptor gamma (PPARg) signaling pathway - cell viability counter screen (AID 743194); details: Potency: co-treated with 50 nM rosiglitazone; also: nearly all actives have a fitted effect of over 55% in size
How it was run: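 Cytotoxicity counter screen in PPARg-bla HEK293H cells, same wells as reporter assay. Compounds plus 50 nM rosiglitazone (final) for 17 h at 37 C, then viability read by CellTiter-Glo luminescence.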

[4] = qHTS assay for small molecule agonists of the antioxidant response element (ARE) signaling pathway - cell viability counter screen (AID 743203; calls by dose curve; also: nearly all actives have a fitted effect of over 55% in size)
How it was run: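 ARE-bla HepG2 cells were plated, rested 5 h at 37C/5% CO2, then exposed to compounds in DMSO for 16 h. Viability was read as CellTiter-Glo luminescence after 30 min at room temperature, in the same wells as the ARE screen.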

[5] = qHTS assay for small molecule activators of the heat shock response signaling pathway - cell viability counter screen (AID 743209); also: nearly all actives have a fitted effect of over 50% in size
How it was run: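 HSE-bla HeLa cells plated overnight, then exposed to Tox21 compounds (23 nL in DMSO) for 5 h at 37 C. After the bla reporter read, CellTiter-Glo was added in the same wells and luminescence read after 30 min at room temperature.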

[6] = qHTS assay for small molecule activators of the heat shock response signaling pathway (AID 743210; active = well fitted activation curve with a large enough effect in the signal ratio in the repeat runs, with a control signal flat, not every such curve was filed as active; the % refers to the signal ratio; also: series mostly up to about 63 µM)
How it was run: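 HSE-bla HeLa cells (beta-lactamase reporter under heat shock response elements), plated overnight, then exposed to compounds 5 h at 37 C; LiveBLAzer B/G FRET substrate added, 2.5 h at room temperature, fluorescence intensity read.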

[7] = qHTS assay to identify small molecule agonists of the peroxisome proliferator-activated receptor delta (PPARd) signaling pathway - cell viability counter screen (AID 743211); also: nearly all actives have a fitted effect of over 55% in size
How it was run: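 Viability was measured as CellTiter-Glo luminescence (30 min, room temperature) in the same wells as the beta-lactamase readout. GeneBLAzer PPARd UAS-bla HEK293H cells received compound after 5 h plating and were incubated 17 h at 37 C.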

[8] = target: Peroxisome proliferator-activated receptor delta (Homo sapiens) (UniProt Q03181); assay: qHTS assay to identify small molecule agonists of the peroxisome proliferator-activated receptor delta (PPARd) signaling pathway (AID 743212; calls by dose curve)
How it was run: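 GeneBLAzer UAS-bla HEK293H cells carrying a PPARδ construct were exposed to compounds at 37 °C. Beta-lactamase activity was read by FRET fluorescence after 2 h at room temperature with LiveBLAzer B/G substrate.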

[9] = qHTS assay to identify small molecule antagonists of the peroxisome proliferator-activated receptor delta (PPARd) signaling pathway - cell viability counter screen (AID 743213); also: nearly all actives have a fitted effect of over 50% in size
How it was run: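 CellTiter-Glo was added to PPARd-bla HEK293H wells following 17 h compound treatment in the presence of 300 nM L165041. Luminescence was recorded after 30 min at room temperature.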

[10] = target: Peroxisome proliferator-activated receptor delta (Homo sapiens) (UniProt Q03181); assay: qHTS assay to identify small molecule antagonists of the peroxisome proliferator-activated receptor delta (PPARd) signaling pathway (AID 743215; active = well fitted inhibition curve with a large enough effect in the signal ratio in the repeat runs, not every such curve was filed as active; the % refers to the signal ratio;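 also: cells stimulated with agonist L165041 at 300 nM final during compound exposure; series mostly up to about 62 µM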)
How it was run: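 PPARd-bla HEK293H cells (UAS-bla reporter) preincubated 5 h, then given compound plus 300 nM final L165041 agonist for 17 h at 37 C. Beta-lactamase activity read by LiveBLAzer B/G FRET substrate fluorescence after 2 h at room temperature.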

[11] = qHTS assay to identify small molecule agonists of the farnesoid-X-receptor (FXR) signaling pathway - cell viability counter screen (AID 743218); also: nearly all actives have a fitted effect of over 45% in size
How it was run: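 FXR-UAS-bla HEK 293T cells exposed to compounds for 16 h at 37C. Cytotoxicity read in the same wells by CellTiter-Glo luminescence after 30 min at room temperature, following the beta-lactamase FRET read.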

[12] = qHTS assay to identify small molecule antagonists of the farnesoid-X-receptor (FXR) signaling pathway - cell viability counter screen (AID 743221; active = well fitted cell-killing curve with a large enough effect in the repeat runs, not every such curve was filed as active; also: nearly all actives have a fitted effect of over 50% in size)
How it was run: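 Cytotoxicity counter screen run in the FXR-bla reporter wells: HEK 293T cells exposed to compound with 50 uM (final) chenodeoxycholic acid for 16 h, 37 C, then viability measured by CellTiter-Glo luminescence after 30 min, room temperature.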

[13] = target: Vitamin D3 receptor (Homo sapiens) (UniProt P11473); assay: qHTS assay to identify small molecule agonists of the vitamin D receptor (VDR) signaling pathway (AID 743222; calls by dose curve)
How it was run: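 VDR-bla cells plated 4 h at 37 C, then exposed to compounds for 16 h at 37 C. Beta-lactamase reporter activity measured by fluorescence after 2 h room-temperature loading with LiveBLAzer B/G FRET substrate.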

[14] = target: Vitamin D3 receptor (Homo sapiens) (UniProt P11473); assay: qHTS assay to identify small molecule antagonists of the vitamin D receptor (VDR) signaling pathway (AID 743223; active = well fitted inhibition curve with a large enough effect in the signal ratio in the repeat runs, not every such curve was filed as active; the % refers to the signal ratio)
How it was run: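 Antagonist mode: compound added to VDR-bla cells alongside agonist 1alpha,25-dihydroxyvitamin D3 (3 nM final), incubation 16 h at 37C. Read-out is LiveBLAzer FRET fluorescence, 2 h at room temperature.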

[15] = qHTS assay to identify small molecule agonists of the vitamin D receptor (VDR) signaling pathway - cell viability counter screen (AID 743224); also: series mostly up to about 63 µM; nearly all actives have a fitted effect of over 50% in size
How it was run: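 VDR-bla cells, 4 h after plating, exposed to compounds for 16 h at 37C; viability then read in the same wells as CellTiter-Glo luminescence after 30 min at room temperature, following the bla FRET read.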

[16] = target: Peroxisome proliferator-activated receptor gamma (Homo sapiens) (UniProt P37231); assay: qHTS assay to identify small molecule agonists of the peroxisome proliferator-activated receptor gamma (PPARg) signaling pathway (AID 743094; active = well fitted activation curve with a large enough effect in the signal ratio in the repeat runs, not every such curve was filed as active; the % refers to the signal ratio)
How it was run: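 GeneBLAzer PPARg UAS-bla HEK293H cells were plated, rested 5 h, then exposed to compounds for 17 h at 37C. Beta-lactamase activity was read by LiveBLAzer B/G FRET substrate fluorescence after 1 h at room temperature.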

[17] = qHTS assay for small molecule agonists of the antioxidant response element (ARE) signaling pathway (AID 743202; active = well fitted activation curve with a large enough effect in the signal ratio in the repeat runs, not every such curve was filed as active; the % refers to the signal ratio)
How it was run: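 ARE-bla HepG2 cells (beta-lactamase reporter under the antioxidant response element), plated 5 hours, then exposed to compounds 16 hours at 37 C. LiveBLAzer B/G FRET substrate added for 2 hours at room temperature; fluorescence intensity read.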

[18] = target: Bile acid receptor (Homo sapiens) (UniProt Q96RI1); assay: qHTS assay to identify small molecule antagonists of the farnesoid-X-receptor (FXR) signaling pathway (AID 743217; active = well fitted inhibition curve with a large enough effect in the signal ratio in the repeat runs, not every such curve was filed as active; the % refers to the signal ratio)
How it was run: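 FXR-UAS-bla HEK 293T cells (beta-lactamase reporter) given compound plus chenodeoxycholic acid (50 uM final), 16 h at 37C. LiveBLAzer B/G FRET substrate added for 2 h at room temperature; fluorescence read.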

[19] = target: Bile acid receptor (Homo sapiens) (UniProt Q96RI1); assay: qHTS assay to identify small molecule agonists of the farnesoid-X-receptor (FXR) signaling pathway (AID 743220; active = well fitted activation curve with a large enough effect in the signal ratio in the repeat runs, not every such curve was filed as active; the % refers to the signal ratio)
How it was run: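 Beta-lactamase reporter under UAS control in GeneBLAzer FXR HEK 293T cells (5000/well) measured with LiveBLAzer FRET substrate after 2 h at room temperature. Compound exposure lasted 16 h at 37C.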

[20] = target: Peroxisome proliferator-activated receptor gamma (Homo sapiens) (UniProt P37231); assay: qHTS assay to identify small molecule antagonists of the peroxisome proliferator-activated receptor gamma (PPARg) signaling pathway (AID 743191; calls by dose curve; also: series mostly up to about 63 µM; nearly all actives have a fitted effect of over 30% in size)
How it was run: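 GeneBLAzer PPARg UAS-bla HEK293H cells, 5 h post-plating, exposed to compounds 17 h at 37C. LiveBLAzer B/G FRET substrate added for 1 h at room temperature; beta-lactamase reporter read by fluorescence intensity.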

Measured: Potency

Peroxisome proliferator-activated receptor delta (Homo sapiens), sequence (Q03181 whole entry, looked up): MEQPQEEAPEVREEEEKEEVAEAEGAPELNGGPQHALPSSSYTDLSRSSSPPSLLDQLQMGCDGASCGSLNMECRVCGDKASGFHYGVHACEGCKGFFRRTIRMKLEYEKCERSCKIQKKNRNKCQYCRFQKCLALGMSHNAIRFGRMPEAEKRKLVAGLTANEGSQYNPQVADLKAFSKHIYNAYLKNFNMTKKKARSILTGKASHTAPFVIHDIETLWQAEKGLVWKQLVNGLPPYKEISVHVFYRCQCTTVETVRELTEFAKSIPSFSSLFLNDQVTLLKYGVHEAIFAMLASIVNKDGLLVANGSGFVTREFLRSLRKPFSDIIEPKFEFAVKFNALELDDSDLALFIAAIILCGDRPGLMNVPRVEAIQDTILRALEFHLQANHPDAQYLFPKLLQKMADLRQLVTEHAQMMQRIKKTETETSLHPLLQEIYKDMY
Bile acid receptor (Homo sapiens), sequence (Q96RI1 whole entry, looked up): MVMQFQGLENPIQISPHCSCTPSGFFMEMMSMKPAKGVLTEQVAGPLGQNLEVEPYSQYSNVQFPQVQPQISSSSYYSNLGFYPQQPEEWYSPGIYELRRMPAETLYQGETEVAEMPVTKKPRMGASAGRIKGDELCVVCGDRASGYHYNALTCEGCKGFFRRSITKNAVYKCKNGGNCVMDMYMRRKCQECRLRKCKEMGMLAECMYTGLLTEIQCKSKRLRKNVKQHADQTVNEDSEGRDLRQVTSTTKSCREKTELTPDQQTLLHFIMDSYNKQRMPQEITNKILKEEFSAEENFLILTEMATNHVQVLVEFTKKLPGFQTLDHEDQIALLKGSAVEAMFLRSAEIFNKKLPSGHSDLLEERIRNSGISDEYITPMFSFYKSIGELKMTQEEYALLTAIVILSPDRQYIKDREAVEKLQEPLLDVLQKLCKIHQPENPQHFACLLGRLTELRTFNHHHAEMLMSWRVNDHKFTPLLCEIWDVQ
Peroxisome proliferator-activated receptor gamma (Homo sapiens), sequence (P37231 whole entry, looked up): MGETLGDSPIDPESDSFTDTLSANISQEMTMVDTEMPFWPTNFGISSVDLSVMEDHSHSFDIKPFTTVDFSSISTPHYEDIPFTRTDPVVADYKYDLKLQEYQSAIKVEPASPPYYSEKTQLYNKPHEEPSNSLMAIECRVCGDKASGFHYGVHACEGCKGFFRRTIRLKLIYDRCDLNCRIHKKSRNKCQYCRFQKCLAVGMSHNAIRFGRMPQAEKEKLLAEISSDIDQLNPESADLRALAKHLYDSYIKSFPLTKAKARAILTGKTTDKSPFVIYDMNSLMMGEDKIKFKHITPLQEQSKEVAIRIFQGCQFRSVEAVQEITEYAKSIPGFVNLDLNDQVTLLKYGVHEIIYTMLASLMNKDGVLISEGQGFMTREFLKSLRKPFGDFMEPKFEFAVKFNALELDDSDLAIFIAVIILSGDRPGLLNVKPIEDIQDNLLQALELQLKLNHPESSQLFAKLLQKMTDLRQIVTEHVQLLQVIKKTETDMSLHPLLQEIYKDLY
Aryl hydrocarbon receptor (Homo sapiens), sequence (P35869 whole entry, looked up): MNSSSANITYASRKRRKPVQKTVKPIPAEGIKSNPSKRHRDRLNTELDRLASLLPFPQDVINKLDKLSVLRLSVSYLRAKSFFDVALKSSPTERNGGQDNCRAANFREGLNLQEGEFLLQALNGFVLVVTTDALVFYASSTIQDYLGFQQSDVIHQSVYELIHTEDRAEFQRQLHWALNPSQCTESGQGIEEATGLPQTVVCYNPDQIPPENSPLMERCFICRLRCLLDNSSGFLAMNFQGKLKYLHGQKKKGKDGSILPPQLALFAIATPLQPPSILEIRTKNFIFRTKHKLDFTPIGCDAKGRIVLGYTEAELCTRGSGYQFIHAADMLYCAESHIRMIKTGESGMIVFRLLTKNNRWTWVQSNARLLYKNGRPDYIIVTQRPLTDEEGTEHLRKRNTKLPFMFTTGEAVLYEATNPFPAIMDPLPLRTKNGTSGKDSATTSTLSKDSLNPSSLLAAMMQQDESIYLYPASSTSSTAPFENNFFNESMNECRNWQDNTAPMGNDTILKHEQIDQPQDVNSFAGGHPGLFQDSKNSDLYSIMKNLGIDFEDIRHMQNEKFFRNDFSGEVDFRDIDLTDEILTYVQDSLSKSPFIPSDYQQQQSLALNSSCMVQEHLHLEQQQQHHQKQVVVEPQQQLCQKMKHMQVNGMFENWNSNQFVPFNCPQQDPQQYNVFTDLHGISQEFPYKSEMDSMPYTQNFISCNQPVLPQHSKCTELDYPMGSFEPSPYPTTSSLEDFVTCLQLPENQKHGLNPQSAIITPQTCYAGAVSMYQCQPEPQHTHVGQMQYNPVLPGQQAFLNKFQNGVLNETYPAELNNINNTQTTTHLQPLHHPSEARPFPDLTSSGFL
Vitamin D3 receptor (Homo sapiens), sequence (P11473 whole entry, looked up): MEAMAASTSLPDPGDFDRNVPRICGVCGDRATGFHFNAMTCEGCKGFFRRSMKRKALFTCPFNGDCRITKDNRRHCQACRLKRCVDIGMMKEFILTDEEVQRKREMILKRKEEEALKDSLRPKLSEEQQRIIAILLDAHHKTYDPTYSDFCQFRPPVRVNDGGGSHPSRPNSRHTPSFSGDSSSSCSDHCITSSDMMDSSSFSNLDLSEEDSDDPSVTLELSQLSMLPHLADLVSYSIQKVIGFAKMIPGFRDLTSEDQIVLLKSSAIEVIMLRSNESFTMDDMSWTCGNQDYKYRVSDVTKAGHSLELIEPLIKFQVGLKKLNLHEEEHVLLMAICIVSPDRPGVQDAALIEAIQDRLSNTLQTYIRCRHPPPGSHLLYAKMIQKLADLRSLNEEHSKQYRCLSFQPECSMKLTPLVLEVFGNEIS

CN1C(=O)COc2c(C(=O)NC3CN4CCC3CC4)cc(Cl)cc21 (stereo not drawn)
not listed: [16] | [17] | [18] | [19] | [20]
inactive: all other assays above

CCN[C@@H](C)Cc1cccc(C(F)(F)F)c1
not listed: [3] | [5] | [8] | [9] | [13] | [14] | [20]
inactive: all other assays above

CCN[C@@H](C)Cc1ccccc1
not listed: [3] | [8] | [10] | [12] | [17] | [20]
inactive: all other assays above

CCNc1nc(NCC)nc(SC)n1
not listed: [3] | [8] | [9] | [10] | [17] | [18] | [19] | [20]
inactive: all other assays above

O=C(Cl)c1ccccc1
not listed: [3] | [11] | [17] | [20]
inactive: all other assays above

COP(=O)(OC)O/C(C)=C/C(=O)N(C)C
not listed: [3] | [10] | [11] | [18] | [19] | [20]
inactive: all other assays above

C[C@]12C=CC(=O)C=C1CC[C@@H]1[C@@H]2CC[C@@]2(C)[C@H]1CC[C@]2(C)O
inactive: [1] | [2] | [16] | [4] | [5] | [6] | [7] | [11] | [12] | [14] | [15]

Cc1ccc2cc(C)ccc2c1
not listed: [2] | [8] | [9] | [10] | [14]
inactive: all other assays above

COc1cc(CCN)cc(OC)c1OC
not listed: [2] | [13]
inactive: all other assays above

NCCOS(=O)(=O)O
not listed: [2]
inactive: all other assays above

C=C(Cl)CCl
not listed: [1] | [8] | [12] | [18] | [19]
inactive: all other assays above

CCCCCCCC(=O)Cl
not listed: [1] | [8] | [9] | [13] | [14]
inactive: all other assays above

Cc1ccc(S(=O)(=O)N[C@@H](CCCCN)C(=O)CCl)cc1
inactive: [1] | [17] | [4] | [5] | [7] | [9] | [18] | [11] | [19] | [12] | [15]
